Screen size: about 360,000 compounds; about 2,600 (0.72%) were called active.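 How the source made its calls: active means inhibition of the luminescence signal of 40% or more relative to plate controls, in a single-dose primary screen at 18.75 µM; inactive means the rest.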 Shown is part of a subset that was picked to be rich in actives.
Experiment: blockers of HIF-2a driven luciferase – luminescence, 786-0 RCC cells, primary screen (AID 624352)
Settings: 786-0 RCC cells HIF-2a reporter, overnight, at 18.8 µM, active compounds read high

inhibition, active:
CC1CCCCC1NC(=O)/C(C#N)=C/C=C/c1ccccc1[N+](=O)[O-] (stereo not drawn) 79.7%
C=CCOc1ccc(/C=C2\SC(=S)N(CCC(=O)O)C2=O)cc1 90.6%
O=C(CCl)Nc1ccc(Sc2ccc(NC(=O)CCl)cc2)cc1 58.1%
Cc1coc2c(O)cc3c(c12)OC1(N2CCCCC2)C(=O)NCCCC31 (stereo not drawn) 56.7%
O=C(Nc1ccccc1)c1nnsc1S(=O)(=O)c1ccc(Cl)cc1 55.9%
O=C(CCCN1C(=O)/C(=C/c2ccccc2)SC1=S)Nc1ccc(O)cc1 46.2%
COc1ccc2c(c1)c(=Cc1ccc(N(C)C)cc1)c1cc(-c3ccccc3)[n+](C)n12 88.2%
CCCc1[nH]nc2c1C(c1ccc(Br)s1)C(C#N)=C(N)O2 (stereo not drawn) 80.8%
Cc1cccc(C(=O)Nc2ccc(CC(=O)O)cc2)c1 60.9%
CN(C)CCNC(=O)c1cccc(-c2cnc3c(NC=O)cc(-c4cccc(C(F)(F)F)c4)cn23)c1 79.2%
CN1CCN(CCCNC(=O)c2ccc(/C=C3\Oc4ccccc4N(Cc4ccc(Cl)cc4)C3=O)cc2)CC1 89.4%
COCCNC(=O)Nc1ccc2nc(-c3ccco3)c(-c3ccco3)nc2c1 42.3%
Cc1ccc(-c2noc(CNC(=O)c3ccoc3C)n2)cc1 89%
CCN(CC)CCCC(C)n1c2nc(=O)[nH]c(=O)c-2nc2cc(Cl)ccc21 (stereo not drawn) 70.8%
NC(N)=Nc1nc(-c2ccccc2)c2cc(Cl)ccc2n1 41.9%
CC(C)n1cnc2c(Nc3cccc(Cl)c3)nc(N(CCO)CCCO)nc21 51.3%
CCC(C)(C)c1ccc(Oc2ccc(NC(=O)COC(=O)C3=COCCO3)cc2)cc1 82.3%

inhibition, inactive:
CO/N=C/CC(=O)c1ccc(OC)cc1 -11.6%
Cc1cc(CNC(=O)C2CCC(=O)N(CCc3ccc(Cl)cc3)C2)no1 (stereo not drawn) -9.67%
C=CCN1C(=NC(=O)COc2ccccc2)SC2CS(=O)(=O)CC21 (stereo not drawn) 4.93%
CN(CCc1ccccc1)C(=O)c1cccc(NC(=O)Cc2cccc(NC(=O)C3CCCN(C(=O)CCc4ccccc4)C3)c2)c1 (stereo not drawn) 1.76%
CN(Cc1cccs1)C(=O)CN1C(=O)c2ccccc2S1(=O)=O -66.1%
C[C@H](CO)N1C[C@H](C)[C@@H](CN(C)C(=O)c2cccc(F)c2)Oc2cc(-c3cncnc3)ccc2S1(=O)=O 9.48%
CC(C)C(C(=O)NC1CCCCC1)N(CC1CCCO1)C(=O)CNS(=O)(=O)c1ccc(F)cc1 (stereo not drawn) 12.1%
Cc1ccc(C(=O)N2CC(=O)Nc3ccccc32)o1 14.2%
C=CCOc1ccccc1CNn1c(C)n[nH]c1=S 21.3%
O=C(CC1SC(=Nc2ccccc2)N(Cc2ccccn2)C1=O)Nc1cccc(Cl)c1 (stereo not drawn) -84.7%
O=C(OC1CCOC1=O)c1cccc(S(=O)(=O)Nc2ccc(F)cc2)c1 (stereo not drawn) 14.8%
COc1ccccc1CN1CC(C(=O)NCCc2cn[nH]c2)CCC1=O (stereo not drawn) 11.7%
CC(C)C(=O)NC(NC(=S)NC1CCS(=O)(=O)C1)C(Cl)(Cl)Cl (stereo not drawn) -1.77%
Cc1c(C)c2cc3c4c(oc3c(C)c2oc1=O)CCCC4 -31.5%
CCOC(=O)N1CCC(=NNC(N)=O)CC1 9.05%
O=C1NC(=O)C(CCc2ccccc2)(c2ccccc2)N1 (stereo not drawn) 17.5%
Cc1cccc(C)c1NC(=O)CCS(=O)(=O)c1cccc2nsnc12 4.25%
O=C(CCCN1C(=O)C(c2ccccc2)Oc2cccnc21)Nc1ccccc1Br (stereo not drawn) 12.9%
O=C(CNC(=O)OCc1ccccc1)Oc1cc2oc(=O)cc(-c3ccccc3)c2cc1Cl -13.9%
OCCCNc1nccc(-c2cc(Nc3cccc(Cl)c3)ncn2)n1 -18.5%
CCCN1C2CCCC1CC(NC(=O)NC13CC4CC(CC(C4)C1)C3)C2 (stereo not drawn) 19.4%
NCCCCCC(=O)N/N=C/c1ccc2nccnc2c1 7.39%
NC[C@H](Cc1ccccc1)NCCc1cc(C(F)(F)F)cc(C(F)(F)F)c1 8.13%
COC(=O)[C@H](CC(C)C)NC(=O)N1CCCCC1C (stereo partly drawn) 10.8%
Cc1ccc(C)c(NC(=O)CN(C)C(=O)c2ccc3ncsc3c2)c1 5.94%
CC(=O)OCc1cc(=O)n(C)c(=O)n1C -10.8%
COc1cc(C=NC2CCCCC2)ccc1O 2.1%
CCOC(=O)/C(=C\c1ccc([N+](=O)[O-])cc1)C(=O)c1cc(C(C)=O)c(Nc2ccccc2)s1 8.67%
CC(CC(=O)O)CC(=O)NNC(=O)c1cccc(Br)c1 (stereo not drawn) 15.7%
COc1ccc(CCNC(=O)Nc2ccc3c(c2)c(=O)n(C)n3C)cc1OC 3.46%
Oc1ccc(CNc2ccccc2O)cc1 -142%
Cc1ccc(CN(C(=O)c2sc3ccccc3c2Cl)C2CCS(=O)(=O)C2)cc1 (stereo not drawn) 32%
CN(C)c1nc2n(c(=O)n1)CCO2 6.35%
CCN(C(=O)c1cc([N+](=O)[O-])ccc1NCc1cccnc1)c1ccccc1 11.9%
CN(c1ccc(OCC(=O)NC2=NCCS2)cc1)S(=O)(=O)c1ccc(F)cc1 1.28%
CCOc1cc(C(=O)O)ccc1OCCOc1ccccc1 15.8%
CN1C(=O)c2ccc(NC(=O)C3CCCCC3)cc2C1=O -8.6%
CCNC(=O)C1(C)CCCN(C(=O)c2ccc3ccccc3n2)C1 (stereo not drawn) 3.52%
COCCNC(=O)CN(Cc1ccco1)C(=O)CCC(=O)Nc1nccs1 3.02%
O=C(/C=C/c1ccc([N+](=O)[O-])o1)NNC(=O)c1ccc(F)cc1 30.1%
O=C(NCCc1cccc(F)c1)C1CC(O)CN1C(=O)Nc1ccccc1 (stereo not drawn) 17.9%
CCOC(=O)c1[nH]c(C)c(C(=O)OCC(=O)N2c3ccccc3CC2C)c1C (stereo not drawn) 2.58%
COc1ccc(CN2CCn3ncc(C(=O)Nc4ccc(Cl)cc4Cl)c3C2=O)cc1 13.3%
COc1ccc(C(=O)NCC(c2ccco2)N2CCc3ccccc32)cc1OC (stereo not drawn) 23%
Cc1cc(C)c(SCCc2ccncc2)c(C)c1 10%
CC1(C(=O)NS(=O)(=O)C2CC2)CCCN(C(=O)CSc2ccccc2)C1 (stereo not drawn) 6.93%
CN1OC[C@@H]2CN(S(=O)(=O)c3cccc4ccccc34)[C@H](c3ccc(N4CCCCC4)cc3)C[C@@H]21 7.35%
CC(=O)Nc1ccc(NC(=O)CC2CCCC2)cc1 -38.5%
COC(=O)c1c(NC(=O)C2CC(C)=C(C)CC2C(=O)O)sc2c1CCCCC2 (stereo not drawn) 16%
CN(C(=O)Nc1ccc(Cl)cc1)n1cnc2ccccc2c1=O -36.5%
CC(C)C1Nc2c(C(=O)O)cccc2C(Nc2ccccc2C(=O)O)C1(C)C (stereo not drawn) 19%
Cc1cccc(NS(=O)(=O)c2ccc(C)c(C(=O)NCc3cccnc3)c2)c1 9.9%
COc1ccc(-c2onc3ccc(C(C)=O)cc23)cc1 -105%
O=C1CCC(CCC(=O)N2CCCC(C(=O)c3ccc(Cl)cc3)C2)=NN1 (stereo not drawn) -12.6%
Cc1ccccc1C(=O)N1CCC(C(=O)Nc2ccc(S(=O)(=O)N(C)C(C)C)cc2)CC1 16.4%
COc1cccc(C(NC(C)=O)c2nc(-c3cnc4ccccc4c3)cs2)c1 (stereo not drawn) -32.9%
Cc1ccc(NNC(=O)c2cccs2)cc1Cl -22.8%
OC(c1ccccc1)c1nccn1Cc1ccccc1 (stereo not drawn) 6.44%
O=C1CN(C(=O)c2cc(F)cc(F)c2)c2ccccc2N1 11.9%
O=C(NNC(=S)NCCCN1CCOCC1)c1ccncc1 9.32%
O=C(C1=C[C@H](c2coc3ccccc3c2=O)C[C@H](OCc2ccc(CO)cc2)O1)N1CCN(Cc2ccccc2)CC1 25%
COc1ccc(CN2CCNC(=O)C2CC(=O)N(C)Cc2ccccn2)cc1OC (stereo not drawn) 9.28%
CCc1ccc(-c2cc(C)no2)cc1S(=O)(=O)NCCc1ccc(S(N)(=O)=O)cc1 9.29%
CCN(C(=O)COC(=O)c1c(NC(C)=O)sc(C)c1C)C1CCS(=O)(=O)C1 (stereo not drawn) 12.6%
CN(C)CCn1c2c(c(SCC(=O)NCc3ccccc3)nc1=O)CCC2 11.3%
COc1cc(OC)c(C2=NOC(C(=O)Nc3c(C)n(C)n(-c4ccccc4)c3=O)C2)cc1Cl (stereo not drawn) 11.3%
COc1ccc(NC(=O)C2C3C=CC(C3)C2C(=O)NCc2ccccn2)c(OC)c1 (stereo not drawn) 10.9%
C[C@@H]1NC(=O)c2cc([N+](=O)[O-])cc(F)c2NCCC[C@@H](C(N)=O)NC(=O)[C@H](CC(N)=O)NC1=O 9.38%
CC(C)CCOc1ccc(C(=O)C[N+]2(C)CCOCC2)cc1 12.3%
COCCNC(=O)c1ccccc1-c1nc(-c2ccccc2Cl)no1 -82.5%
O=C(CCC(=O)NNc1nc2ccccc2c2nc(-c3ccccc3)nn12)NCCCN1CCCC1=O -19.4%
CC(C)OCCCNC(=S)N1CCC(C(=O)c2ccc3c(c2)OCCO3)CC1 -5.91%
C/C(=C\c1ccccc1)C1NC(=O)c2c(sc3c2CCCC3)N1 (stereo not drawn) -140%
Cc1c[n+]([O-])ccc1[N+](=O)[O-] 3.58%
CCOc1cccc(NC(=O)Cn2nc(-c3ccc4c(c3)OCCO4)ccc2=O)c1 3.02%
COCCCNC(=O)CNC(=O)c1nn(-c2ccc(OC)cc2)c(=O)c2ccccc12 4.73%
